Assay in all cases: log2 fold change, soluble protein after heating vs DMSO (PISA); higher = thermal stabilisation; K562 cells, 10 uM, 30 min; active = over 0.2 and 3.5 SD of the protein, either way, in both replicates (recomputed)
Compound in assay [1]: C#Cc1cccc(Nc2ncnc3cc(OCCOC)c(OCCOC)cc23)c1 [erlotinib]
The procedure, abridged: (§1)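 Soluble protein was defined as the supernatant after 21,000xg for 90 min. It came from K562 cells at 2×10^6 cells/mL given 10 μM compound for 30 min, heated in aliquots for 3 min across 48°C-58°C, pooled, and extracted in PBS with 0.5% NP-40 at 4°C, and was quantified by TMTpro 16plex LC-MS/MS with equalised channel sums. Thermal stability against control samples, from duplicates, is reported as log2 fold change.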

Compound in assay [2]: C1=CC(=C(C=C1Cl)C2=NC3=NC=CN=C3C(=N2)NC4=CC=NC=C4)F
In outline:
as §1

Compound in assay [3]: C1=CC(=CC=C1C2=NC3=C(N2)C=C(C=C3)C(=O)N)OC4=CC=C(C=C4)Cl
In outline: as §1

Compound in assay [4]: C1=CC=C(C=C1)C2=NC(=C(N2)C3=CC=NC=C3)C4=CC(=C(C=C4)Cl)O
The procedure, abridged:
as §1

Compound in assay [5]: C1COCCN1CCN2C3=CC=CC=C3N=C2NC(=O)C4=CC(=CC=C4)[N+](=O)[O-] [IRAK-1-4 Inhibitor I]
The procedure, abridged:
as §1

Compound in assay [6]: CC(C)(C)Cn1c(N)nc2ccc(-c3[nH]c(C(C)(C)C)nc3-c3ccc(F)cc3)nc21 [ralimetinib]
The procedure, abridged: as §1

Compound in assay [7]: CC(C)(O)CC(=O)NCCn1ccc2ncnc(Nc3ccc(Oc4cccc(C(F)(F)F)c4)c(Cl)c3)c21
The procedure, abridged:
as §1

Compound in assay [8]: CC(C)C1=C2N=C(C=C(N2N=C1)NCC3=CC=CC=C3)NCCCCCCN
The procedure, abridged:
as §1

Compound in assay [9]: CC(C)C[C@@H](C=O)NC(=O)[C@H](CC(C)C)NC(=O)[C@H](CC(C)C)NC(=O)OCc1ccccc1
The procedure, abridged:
as §1

Compound in assay [10]: CC(C)N(C[C@H]1O[C@@H](n2cnc3c(N)ncnc32)[C@H](O)[C@@H]1O)[C@H]1C[C@@H](CCc2nc3cc(C(C)(C)C)ccc3[nH]2)C1 [pinometostat]
In outline:
as §1

Compound in assay [11]: C1=CC2=NC=CN=C2C=C1/C=C/3\C(=O)NC(=O)S3
In outline:
as §1

Compound in assay [12]: C=CC(=O)N1CCC[C@@H](n2nc(-c3ccc(Oc4ccccc4)cc3)c3c(N)ncnc32)C1 [ibrutinib]
The procedure, abridged:
as §1

Compound in assay [13]: CC1=C(C(CC(=O)N1)C2=CC=C(C=C2)C(F)(F)F)C(=O)NC3=C(C=C4C(=C3)C=NN4)F
In outline: as §1

Compound in assay [14]: C1CCN(C1)C(=O)NC2=CC=CC(=C2)NC3=NC=C(C(=N3)NCCC4=CN=CN4)Br
In outline:
as §1

Compound in assay [15]: C1CN(CCC1(CC2=CC=C(C=C2)Cl)N)C3=NC=NC4=C3C=CN4
In outline: as §1

Compound in assay [16]: CC1=C(C2=C(C=C1)C(=O)C3=CC=CC=C3N2CCCN)C
In outline: as §1

Compound in assay [17]: C/C(=N\NC(=O)C1=CC(=CC=C1)S(=O)(=O)N2CCOCC2)/C3=C(C=CC(=C3)Cl)O
The procedure, abridged:
as §1

Compound in assay [18]: C1=CC2=C(C=CC(=C2)/C=C\3/C(=O)NC(=NCC4=CC=CS4)S3)N=C1
The procedure, abridged: as §1

Compound in assay [19]: C1=CC=C2C(=C1)C3=NNC4=CC=CC(=C43)C2=O
In outline:
as §1

Compound in assay [20]: CC(=O)c1cnc2ccc(-c3cc(Cl)c(O)c(Cl)c3)nc2c1N[C@H]1CC[C@H](CN(C)C)CC1
The procedure, abridged: as §1

About 7,900 targets were measured; listed, in parts, are those with a hit and a random draw of the rest. About 0.6% of all pairs of compound and target were hits. Unmarked numbers belong to inactive results.

Sequence of UniProt Q12906 (Q12906 whole entry, looked up): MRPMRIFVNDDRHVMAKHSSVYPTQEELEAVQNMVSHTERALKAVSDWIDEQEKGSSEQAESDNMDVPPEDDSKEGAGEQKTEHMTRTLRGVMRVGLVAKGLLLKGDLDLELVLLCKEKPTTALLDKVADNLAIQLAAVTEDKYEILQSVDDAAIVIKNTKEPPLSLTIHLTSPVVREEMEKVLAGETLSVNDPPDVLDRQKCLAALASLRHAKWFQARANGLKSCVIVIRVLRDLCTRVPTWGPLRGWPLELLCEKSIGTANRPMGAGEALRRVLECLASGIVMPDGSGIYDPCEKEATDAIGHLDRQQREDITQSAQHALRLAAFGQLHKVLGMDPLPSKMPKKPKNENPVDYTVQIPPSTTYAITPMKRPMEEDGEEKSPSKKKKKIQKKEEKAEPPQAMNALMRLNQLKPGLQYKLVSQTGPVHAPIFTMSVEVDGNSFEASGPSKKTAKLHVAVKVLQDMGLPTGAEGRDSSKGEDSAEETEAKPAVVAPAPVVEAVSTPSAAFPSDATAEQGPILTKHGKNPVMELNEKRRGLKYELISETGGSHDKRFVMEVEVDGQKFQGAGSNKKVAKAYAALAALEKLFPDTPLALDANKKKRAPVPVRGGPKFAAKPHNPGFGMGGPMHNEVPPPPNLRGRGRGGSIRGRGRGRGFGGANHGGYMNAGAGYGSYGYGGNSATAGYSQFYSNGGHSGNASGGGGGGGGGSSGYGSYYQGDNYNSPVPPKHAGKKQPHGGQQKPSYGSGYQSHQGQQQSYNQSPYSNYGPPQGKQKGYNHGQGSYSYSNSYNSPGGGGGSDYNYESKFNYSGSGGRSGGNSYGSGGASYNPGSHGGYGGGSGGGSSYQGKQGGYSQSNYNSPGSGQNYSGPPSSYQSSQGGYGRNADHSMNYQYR
Sequence of UniProt Q86X29 (Q86X29 whole entry, looked up): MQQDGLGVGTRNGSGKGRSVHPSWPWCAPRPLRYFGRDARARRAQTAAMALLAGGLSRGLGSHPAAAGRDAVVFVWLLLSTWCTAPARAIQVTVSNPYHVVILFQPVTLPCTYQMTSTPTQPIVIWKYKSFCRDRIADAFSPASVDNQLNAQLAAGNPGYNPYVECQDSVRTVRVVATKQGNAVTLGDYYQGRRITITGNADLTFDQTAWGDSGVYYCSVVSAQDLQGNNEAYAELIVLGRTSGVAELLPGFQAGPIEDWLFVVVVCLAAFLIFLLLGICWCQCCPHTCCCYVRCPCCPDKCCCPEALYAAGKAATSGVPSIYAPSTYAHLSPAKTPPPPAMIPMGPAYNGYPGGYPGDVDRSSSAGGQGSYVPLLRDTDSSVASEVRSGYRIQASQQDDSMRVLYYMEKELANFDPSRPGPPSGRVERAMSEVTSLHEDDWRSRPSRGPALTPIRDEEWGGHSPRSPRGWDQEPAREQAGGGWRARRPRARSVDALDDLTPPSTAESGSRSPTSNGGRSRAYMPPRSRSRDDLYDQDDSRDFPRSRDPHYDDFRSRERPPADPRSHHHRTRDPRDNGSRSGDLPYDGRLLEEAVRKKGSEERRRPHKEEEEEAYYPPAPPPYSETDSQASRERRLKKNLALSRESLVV
Sequence of UniProt O60291 (O60291 whole entry, looked up): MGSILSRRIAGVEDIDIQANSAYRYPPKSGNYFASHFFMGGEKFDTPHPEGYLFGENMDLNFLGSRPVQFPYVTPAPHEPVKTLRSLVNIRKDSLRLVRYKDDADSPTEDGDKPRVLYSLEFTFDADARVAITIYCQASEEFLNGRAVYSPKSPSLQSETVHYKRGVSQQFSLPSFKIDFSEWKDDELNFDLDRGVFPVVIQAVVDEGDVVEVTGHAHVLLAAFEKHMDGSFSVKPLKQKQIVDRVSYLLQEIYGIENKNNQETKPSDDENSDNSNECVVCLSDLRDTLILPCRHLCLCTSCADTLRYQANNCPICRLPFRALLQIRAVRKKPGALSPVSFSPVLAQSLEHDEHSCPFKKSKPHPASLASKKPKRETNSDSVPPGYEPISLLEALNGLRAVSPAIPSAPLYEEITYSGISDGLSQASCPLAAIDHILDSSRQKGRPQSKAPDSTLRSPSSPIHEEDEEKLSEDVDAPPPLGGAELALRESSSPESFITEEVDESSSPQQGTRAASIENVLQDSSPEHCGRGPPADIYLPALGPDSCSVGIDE
Sequence of UniProt Q9C099 (Q9C099 whole entry, looked up): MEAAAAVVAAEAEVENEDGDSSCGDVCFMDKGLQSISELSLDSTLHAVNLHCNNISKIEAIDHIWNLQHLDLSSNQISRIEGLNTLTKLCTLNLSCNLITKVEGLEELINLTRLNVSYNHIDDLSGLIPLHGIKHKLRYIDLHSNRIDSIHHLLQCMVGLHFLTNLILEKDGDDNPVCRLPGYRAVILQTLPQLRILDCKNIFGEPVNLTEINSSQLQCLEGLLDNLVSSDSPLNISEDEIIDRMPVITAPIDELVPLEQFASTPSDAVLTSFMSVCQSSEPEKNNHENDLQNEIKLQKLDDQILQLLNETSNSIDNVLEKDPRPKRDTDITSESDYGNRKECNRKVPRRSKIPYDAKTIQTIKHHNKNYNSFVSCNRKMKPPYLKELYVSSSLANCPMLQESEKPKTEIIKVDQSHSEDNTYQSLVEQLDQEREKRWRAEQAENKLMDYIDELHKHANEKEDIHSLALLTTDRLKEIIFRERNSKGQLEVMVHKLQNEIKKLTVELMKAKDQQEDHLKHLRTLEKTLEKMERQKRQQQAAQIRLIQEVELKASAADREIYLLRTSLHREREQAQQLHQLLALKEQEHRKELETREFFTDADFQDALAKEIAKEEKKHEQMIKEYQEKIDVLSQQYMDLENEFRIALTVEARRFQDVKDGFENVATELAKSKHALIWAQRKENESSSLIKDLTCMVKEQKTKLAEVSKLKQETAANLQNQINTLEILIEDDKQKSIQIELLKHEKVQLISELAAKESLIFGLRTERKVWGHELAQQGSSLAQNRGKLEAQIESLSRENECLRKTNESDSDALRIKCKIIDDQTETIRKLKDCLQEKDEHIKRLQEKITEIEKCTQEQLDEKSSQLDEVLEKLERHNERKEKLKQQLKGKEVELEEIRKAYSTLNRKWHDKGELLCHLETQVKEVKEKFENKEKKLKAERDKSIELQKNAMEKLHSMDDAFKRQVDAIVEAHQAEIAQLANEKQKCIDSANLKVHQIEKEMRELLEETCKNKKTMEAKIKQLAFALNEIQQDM
Sequence of UniProt Q8TDD5 (Q8TDD5 whole entry, looked up): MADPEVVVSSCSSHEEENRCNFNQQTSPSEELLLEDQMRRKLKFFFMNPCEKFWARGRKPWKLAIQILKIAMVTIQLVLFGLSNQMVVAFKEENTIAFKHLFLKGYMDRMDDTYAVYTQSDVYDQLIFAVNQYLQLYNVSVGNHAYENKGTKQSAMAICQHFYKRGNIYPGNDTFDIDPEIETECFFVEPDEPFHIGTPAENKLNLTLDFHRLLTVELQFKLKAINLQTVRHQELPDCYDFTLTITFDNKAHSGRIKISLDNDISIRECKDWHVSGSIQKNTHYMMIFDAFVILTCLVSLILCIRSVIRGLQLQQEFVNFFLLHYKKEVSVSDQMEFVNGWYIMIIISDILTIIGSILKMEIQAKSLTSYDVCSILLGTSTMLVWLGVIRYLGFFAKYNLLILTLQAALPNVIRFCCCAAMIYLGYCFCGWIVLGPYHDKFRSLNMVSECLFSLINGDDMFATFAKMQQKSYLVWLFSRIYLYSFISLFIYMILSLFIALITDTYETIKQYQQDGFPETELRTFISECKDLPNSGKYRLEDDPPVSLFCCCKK
Sequence of UniProt Q8WYH8 (Q8WYH8 whole entry, looked up): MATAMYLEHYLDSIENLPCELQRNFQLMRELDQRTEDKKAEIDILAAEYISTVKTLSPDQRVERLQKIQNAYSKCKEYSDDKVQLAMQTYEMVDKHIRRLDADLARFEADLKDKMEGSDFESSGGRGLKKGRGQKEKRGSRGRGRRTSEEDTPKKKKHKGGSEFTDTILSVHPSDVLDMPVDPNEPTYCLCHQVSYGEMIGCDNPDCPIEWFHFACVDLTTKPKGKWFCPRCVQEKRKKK
Sequence of UniProt O95279 (O95279 whole entry, looked up): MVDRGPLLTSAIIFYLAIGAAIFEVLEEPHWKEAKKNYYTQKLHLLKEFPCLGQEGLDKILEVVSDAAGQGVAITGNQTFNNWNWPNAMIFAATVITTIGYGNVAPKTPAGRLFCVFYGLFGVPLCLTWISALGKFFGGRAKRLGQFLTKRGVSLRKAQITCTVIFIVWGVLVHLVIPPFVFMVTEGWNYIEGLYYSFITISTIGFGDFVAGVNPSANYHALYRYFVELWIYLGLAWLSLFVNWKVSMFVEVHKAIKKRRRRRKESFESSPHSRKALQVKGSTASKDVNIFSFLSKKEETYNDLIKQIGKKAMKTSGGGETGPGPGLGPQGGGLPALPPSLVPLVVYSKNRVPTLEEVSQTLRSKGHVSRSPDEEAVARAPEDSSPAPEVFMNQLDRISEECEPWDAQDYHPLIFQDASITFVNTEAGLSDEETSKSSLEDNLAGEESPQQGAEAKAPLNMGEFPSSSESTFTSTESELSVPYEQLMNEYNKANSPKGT
Sequence of UniProt A4D2B0 (A4D2B0 whole entry, looked up): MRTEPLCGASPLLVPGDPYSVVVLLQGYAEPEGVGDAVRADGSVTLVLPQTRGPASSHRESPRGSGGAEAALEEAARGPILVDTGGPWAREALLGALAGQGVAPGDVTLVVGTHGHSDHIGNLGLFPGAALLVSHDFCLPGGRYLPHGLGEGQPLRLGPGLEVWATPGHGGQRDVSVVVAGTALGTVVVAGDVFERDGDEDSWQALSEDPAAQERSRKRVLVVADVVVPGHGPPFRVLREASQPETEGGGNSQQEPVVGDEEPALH

In the case of ITPRID2 (UniProt P28290), the log2 fold change was 0.022 in assay [1]; -0.133 in [2]; -0.268 in [3]; -0.213 in [4]; 0.004 in assay [5]; -0.025 in assay [6]. For the same target, the log2 fold change was 0.238 in assay [7], -0.686 (active) in assay [8], 0.063 in assay [9] and 0.03 in [10].
Consider ILF3 (UniProt Q12906), for which the log2 fold change in assay [2] is -0.083; in assay [11], 0.128; in assay [5], -0.058; in assay [12], 0.036; in assay [7] it was 0.191; in [10], 0.029. Further, the log2 fold change in assay [13] is -0.126.
For LMNA isoform 2 (UniProt P02545), the log2 fold change was -0.022 in [14], 0.146 in [15] and -0.128 in assay [16].
Turning to MBLAC1 (UniProt A4D2B0), the log2 fold change in [1] was 0.074; in [17] it was -0.042; in assay [3], 0.026; in assay [18], 0.036; in [11], 0.019; in [4] it was 0.002. In addition, the log2 fold change in assay [19] was -0.024; in assay [5], 0.371; in assay [12] it was -0.03; in assay [20] it was 0.001; in assay [6] it was -0.074; in assay [8], 0.126. In addition, the values for the log2 fold change in assay [9] and in assay [10] were -0.011 and -0.163, respectively.
For IPP (UniProt Q9Y573), the log2 fold change in assay [17] is 0.091; in assay [18] it was 0.083; in assay [11], -0.17; in assay [19], 0.139; in assay [12], 0.041; in [20] it was -0.084.
As for LRRCC1 (UniProt Q9C099), the log2 fold change in assay [17] was -0.671 (active); in [18], 0.088; in assay [4], 0.257; in assay [19], 0.123; in assay [14], 0.121; in assay [15] it was 0.101. Moreover, the log2 fold change in assay [20] is 0.047; in [6], 0.043; in assay [9], 0.237; in assay [16], 0.109.
As for ING5 (UniProt Q8WYH8), the log2 fold change in assay [1] is 0.273; in [3] it was -0.119; in assay [14], 0.003; in assay [15] it was 0.286; in assay [5], 0.101; in assay [8], -0.395. The values for the log2 fold change in [10] and in assay [16] were 0.097 and 0.03, respectively.
Take MAP2K5 (UniProt Q13163): the log2 fold change is 0.021 in assay [17]; 0.277 in assay [18]; 0.145 in assay [4]; -0.036 in assay [19]; 0.063 in [5]; -1.19 (active) in [20]. Besides, the log2 fold change in assay [6] was 0.066; in [9] it was -0.238; in assay [10] it was -0.051.
Turning to KCNK5 (UniProt O95279), the log2 fold change in assay [1] is -0.101; in [2] it was -0.128; in assay [3], 0.077; in assay [11], 0.095; in assay [5] it was -0.033; in assay [12], 0.019. For the same target, the log2 fold change was -0.209 in [7], -2.03 (active) in [8] and 0 in [10].
Regarding LSR isoform 3 (UniProt Q86X29), the log2 fold change in assay [14] was -0.169; in assay [15] it was 0.25; in [16], -0.106.
For KIZ (UniProt Q2M2Z5), the log2 fold change in [17] is 0.018; in assay [18] it was 0.077; in assay [4], 0.103; in assay [19], -0.01; in assay [5] it was -0.075; in assay [20], 0.039. Also, the log2 fold change is 0.06 in assay [6], -0.107 in assay [9] and 0.099 in assay [10].
With MCOLN3 (UniProt Q8TDD5), the log2 fold change in assay [1] is 0.244; in [3], -0.016; in assay [11], 0.112; in assay [4], -0.049; in assay [14] it was 0.053; in assay [15], 0.107. Moreover, the log2 fold change in assay [12] was -0.17; in assay [6], -0.057; in [8], 0.019; in assay [9], 0.029; in [13], 0.03; in [16], 0.08.
In the case of MGRN1 isoform 2 (UniProt O60291), the log2 fold change in [1] is 0.016; in assay [17], 0.079; in [3], 0; in assay [18] it was -0.544 (active); in assay [11] it was 0.004; in [4] it was -0.095. The log2 fold change in [19] was 0.073; in [14] it was 0.008; in [15], 0.227; in [5], 0.062; in assay [12] it was -0.003; in assay [20], 0.116. For the same target, the log2 fold change in [6] was -0.015; in [8], -0.225; in [9], 0.114; in assay [10], 0.041; in assay [16], -0.098.

(Values after the supplement of paper PMC10849652.)
